This excerpt belongs to a sample that is enriched for hits.
Pf Dd2 growth = Plasmodium falciparum Dd2 growth inhibition | P. falciparum Dd2 growth, SYBR Green, 72 h | Potency, µM (titrated, usually from 28.9 µM), for inactives: at the highest dose activity, negative = inhibition, most hits filed as inhibitors | AID 1347417 | 120,000 compounds, 4.3% hits; active = well fitted inhibition curve with a large enough effect;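 also: plate controls were DMSO vehicle for no effect and reference drug for full effect; nearly all actives have a fitted effect of over 65% in size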
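Infected erythrocytes (Dd2, 0.3% parasitemia, 2.5% hematocrit final) are added to compound in RPMI-1640/Albumax II medium, grown 72 h at 37C in low oxygen, then lysed with saponin/Triton-X containing SYBR Green and read by fluorescence.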
Starred values were filed as active, the others as inactive; i = inactive; [ ] = dose if it differs, or a comment. Potency is read from the fitted curve at half-maximal effect.

SMILES	Pf Dd2 growth
CN(C)CCCNC(=O)CC1Sc2ncccc2N(C)C1=O (centres undefined)	-13%
O=C1Nc2ccccc2CC12CCN(Cc1cccnc1)C2 (centres undefined)	-30%[44.1 µM]
CC1CCCN(C(=O)c2cc3c(Cl)nc4ccccc4c3s2)C1 (centres undefined)	-2%
COCC(=O)N1CCC(c2nn(-c3ccc(OC)cc3)c(=O)[nH]2)CC1	-18%
CCCC1(CO)CCCN(Cc2nnc(-c3cccc(F)c3)o2)C1 (centres undefined)	i
CN(C(=O)CN1C(=O)NC(c2ccc(Cl)cc2)C2=C1COC2=O)c1ccccc1 (centres undefined)	i
CCc1ccc(S(=O)(=O)c2cn(C)c3cc(OC)c(OC)cc3c2=O)cc1	i
O=C(c1cccs1)c1cn(CCOc2ccccc2Cl)c2ccccc12	3.2µM*
COc1ccc(-c2nnc3ccc(Nc4cccc(OC)c4)nn23)nc1	10µM*
COc1cc(CNC(=O)c2cc3cn(C(C)C)cc3s2)cc(OC)c1	13µM*
CCn1nccc1C(=O)NCCC1CCN(C(=O)Nc2ccccc2)CC1	1%
COc1cc(F)ccc1-c1cc2c(nc1-c1ccccc1)nc(C(=O)NCCN(C)C)n2C	2.5µM*
CCC(=O)N1CCc2cc(Br)cc(S(=O)(=O)N3CCCC(C(=O)NCc4ccc(OC)cc4)C3)c21 (centres undefined)	-3%
CCCCNC(=O)c1nnn2cc(C)[nH]c(=O)c12	22%
CN(C)C(=O)c1ccc(-c2ccc(N3CCCCCC3)nc2)cc1	i
CC1=C(C(=O)Nc2ccc(C)cc2C)C(c2ccc(Br)cc2)n2ncc(C(=O)Nc3cccc(C)c3)c2N1 (centres undefined)	1.1µM*
O=c1[nH]c(C2CCCN([S+](=O)([O-])c3cccc(C(F)(F)F)c3)C2)nn1-c1ccccc1 (centres undefined)	-1%
COc1ccc(C(=O)NC2CCN(c3cc(C(F)(F)F)nc(C)n3)CC2)c(C)c1	-3%
O=C(Cc1ccccc1F)N1CCC(c2nc3c(nnn3Cc3cccc(Cl)c3)c(=O)[nH]2)CC1	10µM*
COc1ccc(-c2cc(N3CCC(NC(=O)c4cc(C)cc(C)c4)C3)n[nH]2)cc1 (centres undefined)	i
c1ccc(CNC[C@H]2Cn3c(-c4ccccc4)cnc3CO2)cc1	11µM*
CN1CCCC1CCn1nc(C2CCNCC2)n(Cc2ccccc2)c1=O (centres undefined)	-4%
N#Cc1ccc(S(=O)(=O)N2CCC(Cc3nc(-c4ccncc4)n[nH]3)C2)cc1 (centres undefined)	-10%
O=C1[C@@H]2C[C@@H](CN2C(=O)c2ccccc2)Oc2ccccc2N1CC1CC1	5%[44.1 µM]
CS(=O)(=O)N1CCC(OC2CCN(C(=O)Cc3c[nH]c4ccccc34)CC2)CC1	-23%
SMILES	Pf Dd2 growth
CCN(CC)CCCNc1oc(/C=C/c2ccc(OC)c(OC)c2)nc1C#N	2.5µM*
O=C(Nc1cc(Cl)ccc1O)c1cc2nc(-c3ccc4c(c3)OCO4)cc(C(F)(F)F)n2n1	1.6µM*
Cc1c(CC(=O)NC2CCOCC2)c2c(n1Cc1ccc(F)cc1)CCCC2=O	-13%
COc1cncc([C@@H](NC(=O)Cc2cn3ccsc3n2)C2CC(O)C2)c1 (some centres undefined)	-23%
NC[C@H]1O[C@@H](CO)[C@@H](O)[C@H]1N1CCN(c2ncccn2)CC1	-2%[44.1 µM]
C[S+](=O)([O-])Nc1cccc(Nc2cnc3ccc(-c4cccc(CO)c4)nn23)c1	-2%[44.1 µM]
CC1(C(=O)N2CCCC2C(=O)Nc2ccccc2Oc2cccnc2)CC1 (centres undefined)	-15%
COCCCN1C(=O)c2[nH]nc(-c3ccccc3O)c2C1c1ccc(OCc2ccccc2)cc1 (centres undefined)	8.9µM*
CCOc1ccc(NC(=O)c2cc3nc(-c4ccc(OC)cc4)cc(C(F)(F)F)n3n2)cc1	70%
CCOc1ccc(NC(=O)c2c(NC(=O)c3ccncc3)sc3c2CCC(C(C)(C)C)C3)cc1 (centres undefined)	i
Cc1cc(NCCc2c[nH]c(=O)[nH]c2=O)n2nccc2n1	-10%
CCc1ccc(Cn2c(CNS(=O)(=O)c3ccc(C)c(C)c3)nc3cccnc32)cc1	-15%
Cc1nc(C)c(C(=O)NCC(=O)N2CCCCCCNC(=O)CC2c2ccccc2)s1 (centres undefined)	-1%
Cc1ccc(CNC(=O)N2CCC(Oc3ncccc3C(=O)N3CCOCC3)C2)cc1 (centres undefined)	26%
CC(C)(C)C1CCc2c(sc(NC(=O)c3cccc(Cl)c3)c2C(N)=O)C1 (centres undefined)	11%
Cc1cn2nnc(C(=O)NCC3CC3)c2c(=O)[nH]1	42%
CCOC(=O)C1(Cc2ccc(OC)cc2)CCN(C(=O)C(C)Oc2ccccc2)CC1 (centres undefined)	-10%
COc1cccc(NC(=O)c2ccc(N3CC4CC(C3)[C@H]3CCCC(=O)N3C4)nc2)c1 (some centres undefined)	i
CCCN1C(=O)c2[nH]nc(-c3ccccc3O)c2C1c1ccc(OCc2ccccc2)c(OCC)c1 (centres undefined)	11µM*
CCCCn1c(CN(C)C(C)c2ccccc2OC)cnc1S(=O)(=O)CC (centres undefined)	8.9µM*
Cc1ccc(NC(=O)Cn2cc3c(n2)CCCC3)c(C)c1	3%
CC(C)c1ccc(NC(=O)c2ccc(F)c(S(=O)(=O)N3CCCCCC3)c2)cc1	21%
CC(=O)N1CCC(C(=O)NCc2cccnc2N(C)Cc2ccccc2)CC1	-9%
COc1cccc(CNC(=O)N2CCCC(Cn3cnc4cccnc43)C2)c1 (centres undefined)	13%
Cc1cc(C)n(CC(=O)N2CCC(c3nc(CCOCC4CCCC4)no3)C2)n1 (centres undefined)	2%
SMILES	Pf Dd2 growth
COc1cccc(-c2nc3c(c(SCC(=O)Nc4cc(C)ccc4C)n2)Cc2c(CO)cnc(C)c2O3)c1	41%
C[C@H]1CCCN1C(=O)c1nnc(COc2ccc(C#N)cc2)n1-c1cccnc1	-19%[44.1 µM]
CCOC(=O)c1cnc2c(ccc3ccccc32)c1Nc1ccc(C(C)=O)cc1	5µM*
CC(C)c1nnc(C2CN(C(=O)CCC3CCCCC3)CC23CCOCC3)o1 (centres undefined)	-23%
COC(=O)CC1CCN(C(=O)C[C@H]2NC(=O)c3ccccc3NC2=O)CC1	-10%
CCNC(=O)Cn1c(-c2cccs2)cc2ccccc21	10%
O=C1NC2(CCN(Cc3ccncc3)C2)Oc2ccccc21 (centres undefined)	14%[44.1 µM]
CN(C)c1ccc(-c2nc3ccc(Cl)cn3c2Nc2ccc3c(c2)OCCO3)cc1	i
Cc1cc(C)n(Cc2c(C(=O)NCC34CCC=C3N(C)C(=O)CC4)noc2C)n1 (centres undefined)	-13%
NC(=O)c1ccc(CC2CCN(C(=O)C3CCOCC3)CC2)cc1	-5%
C=CCc1cc(-c2c(-c3ccccc3)ncn2CCCO)cc(OC)c1O	i
O=C(NCc1cccc(F)c1)c1cnc2n1CCN(CCc1ccccc1)CC2	28%[44.1 µM]
CC(=O)N1CCN(C(=O)c2cnc3cc(C)nn3c2)CC1	0%[44.1 µM]

Assay outcomes deposited in PubChem BioAssay by National Center for Advancing Translational Sciences (NCATS).
